Screening results deposited in PubChem by The Scripps Research Institute Molecular Screening Center.
M1 ag parental: nonselective activator or artifact in parental CHO-K1 cells | AID 602248 | hit rate 0.48% among 360,000 | activation, % at 3 µM | Fluo-8 calcium fluorescence; scaled to maximal ATP response, vehicle zero; in the data active = activation above about 15%;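 note: untransfected CHO-K1 host cells lacking M1 receptor as counterscreen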
CHRM1 agonist: agonists of human M1 muscarinic receptor | hit rate 0.33% among 360,000 | P11229 | activation, % at 3 µM | CHO-K1 hM1, Fluo-8 calcium fluorescence, agonist mode; 0% DMSO, 100% acetylcholine EC100;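 active = activation above the run's mean compound activation plus 3 SD, cut at about 16% in these data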;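 note: peak over basal fluorescence ratio within a 140 s kinetic read after compound addition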
Target sequence (P11229 whole entry, looked up): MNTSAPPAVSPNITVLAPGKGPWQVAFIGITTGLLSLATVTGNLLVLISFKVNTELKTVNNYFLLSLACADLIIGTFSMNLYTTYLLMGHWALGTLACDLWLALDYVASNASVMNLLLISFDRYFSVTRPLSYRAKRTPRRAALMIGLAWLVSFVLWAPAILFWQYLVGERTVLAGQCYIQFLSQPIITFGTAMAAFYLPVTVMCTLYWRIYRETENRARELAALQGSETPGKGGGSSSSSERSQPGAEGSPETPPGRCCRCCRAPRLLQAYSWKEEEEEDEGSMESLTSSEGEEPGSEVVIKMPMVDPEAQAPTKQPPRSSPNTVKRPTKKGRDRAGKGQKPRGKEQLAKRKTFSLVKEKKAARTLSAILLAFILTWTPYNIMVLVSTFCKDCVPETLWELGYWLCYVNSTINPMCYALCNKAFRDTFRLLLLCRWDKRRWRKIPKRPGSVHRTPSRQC
CHRM1 PAM: potentiates human M1 receptor response to acetylcholine; P11229; CHO-K1 hM1, Fluo-8 calcium fluorescence, ACh EC20; 0% = ACh EC20, 100% = maximal ACh; activation, % at 3 µM; hit rate 0.088% among 360,000; AID 588819; in the data active = activation above about 19%, passing the limit was not always enough
M1 PAM parental: nonselective activator or artifact in parental CHO-K1 calcium assay | ATP EC20, Fluo-8 calcium fluorescence; 0% at ATP EC20, 100% at ATP max | activation, % at 3 µM | hit rate 0.02% among 360,000;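 active = activation above the run cutoff, the mean activation of all test compounds plus 3 SD, cut at about 40% in these data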;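 note: peak over basal fluorescence ratio in a 140 s read after ATP addition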
CHO-K1 Ca antag: counter-screen for M1 antagonists: effect in parental CHO-K1 cells; ATP-induced calcium, Fluo-8 fluorescence; AID 602250; hit rate 0.6% among 360,000; inhibition, % at 3 µM;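 active = inhibition above a per-plate cutoff, the plate's mean sample inhibition plus 3 SD, cut at about 24% in these data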;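 note: 0% = DMSO plus EC80 ATP and 100% = DMSO alone without ATP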
M1 antag: blocks human M1 muscarinic receptor | P11229 | inhibition, % at 3 µM | hit rate 1.3% among 360,000 | AID 588852 | CHO-K1 hM1, Fluo-8 calcium fluorescence, ACh EC80 antagonist;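 active = percent inhibition above its own plate's cutoff, namely the mean of that plate's compound wells plus 3 SD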;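 note: peak over basal fluorescence ratio during 140 s after agonist addition; 0% = ACh EC80 plus DMSO and 100% = DMSO alone without agonist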
Active calls of the source: *; / = no result given. A selection: hits, their analogues and other compounds. The true share with any hit is near 2.3%.

SMILES | M1 ag parental | CHRM1 agonist | CHRM1 PAM | M1 PAM parental | CHO-K1 Ca antag | M1 antag
CCOC(=O)N(C)[C@H]1C[C@H]2c3[nH]c4ccccc4c3CCN2C[C@H]1[C@H](C)O | 1.5 | -8.6 | 7.4 | 18.3 | 4.7 | -4.4
O=C(c1ccc2c(c1)OCO2)C1CCCN(Cc2cccn2-c2cccnc2)C1 (stereo not given) | 3.0 | -5.2 | -8.1 | 5.3 | -12.1 | 9.6
Cc1cccc(C(=O)NCC(=O)OCC(=O)c2cc(C)n(CC3CCCO3)c2C)c1 (stereo not given) | 17.3* | -9.0 | 7.9 | 8.2 | 4.6 | -2.8
C[C@H]1CN([C@@H](C)CO)C(=O)CCCn2nncc2CO[C@@H]1CN(C)Cc1ccc(-c2ccccc2)cc1 | 5.5 | -4.6 | -26.0 | 3.7 | 2.6 | 37.1*
COC(=O)C1=C/CCCN(C(c2ccccc2)c2ccccc2)/C=C\1C(=O)OC | 0.2 | -3.6 | 2.9 | -3.9 | -6.4 | -14.6
CC(C)C(C(=O)Nc1ccc2c(c1)OCCOCCOCCOCCO2)N1C(=O)c2ccccc2C1=O (stereo not given) | -0.4 | -8.7 | -1.3 | -5.6 | 4.5 | -1.1
Cc1ccccc1C(=NCCCN(C)C)c1ccccc1C | 0.2 | -15.4 | -27.6 | 18.9 | -3.3 | 77.2*
CN(C)CCNc1nc(-c2ccccc2F)c2sccc2n1 | 1.0 | -7.8 | -29.5 | 8.7 | 0.2 | 69.8*
CCn1nnnc1NCc1ccc(SC)cc1 | 0.3 | -8.5 | -0.3 | 14.5 | -2.4 | -5.2
CC(C)c1cc(CNC(=O)c2cc(COc3cncc(Cl)c3)on2)on1 | 15.5* | -2.3 | 6.8 | -12.2 | 10.5 | -3.7
Cc1ccc(NC(=S)Nc2ccc(Cl)c(Cl)c2)c(OC(F)F)c1 | 9.9 | -3.6 | -13.8 | -5.5 | 26.1* | 26.0
CN1CCCC(CC2Oc3ccccc3Sc3ccccc32)C1 (stereo not given) | 1.8 | -9.2 | -24.2 | 3.6 | -4.4 | 99.3*
Nc1[nH]n2c(=O)cc(-c3ccccc3)nc2c1N=Nc1ccccc1 | -0.2 | -3.8 | -1.1 | -10.4 | 21.2 | -1.2
CC1CCCN1CC#CC(O)(c1ccccc1)c1ccccc1 (stereo not given) | 0.2 | -8.8 | -27.6 | 6.3 | -5.5 | 100.0*
O=C(O)CCC(=O)Nc1ccc(S(=O)(=O)N2CCCC2)cc1 | -0.2 | 0.8 | 2.9 | -6.8 | 24.6* | 1.1
O=C(C1CCCN(S(=O)(=O)c2cccs2)C1)N1CCN(C2CCCCC2)CC1 (stereo not given) | 0.5 | -9.6 | -17.1 | -3.7 | -3.0 | 17.3*
Cc1ccc(S(=O)(=O)ON=C2CCN(S(=O)(=O)c3ccccc3)CC2)cc1 | 0.5 | 0.3 | 7.7 | 7.2 | -16.9 | -7.4
O=C(NCCCN1CCOCC1)C(=O)N/N=C/c1c2ccccc2cc2ccccc12 | 0.2 | -10.7 | -23.9 | 3.4 | -1.4 | 65.2*
Cc1onc(NC(=O)c2ccc(Cl)cc2Cl)c1Br | 0.9 | -3.1 | 7.2 | 19.5 | -17.1 | -9.4
c1ccc(-c2ccccc2OCCCCN2CCCCCC2)cc1 | 3.8 | -9.5 | -26.3 | 15.1 | -1.7 | 35.2*
O=C(CN1CCN(c2ccccn2)CC1)N1c2ccccc2Sc2ccc(C(F)(F)F)cc21 | 0.4 | -6.7 | -27.2 | 5.7 | 14.2 | 30.9*
CN1CCN(C(=O)c2ccccc2N(Cc2ccccc2)S(=O)(=O)c2ccccc2)CC1 | 0.7 | 28.4* | -6.8 | -7.1 | -7.5 | 2.9
COc1ccc(OCC(=O)Nc2cccc3ncccc23)cc1 | 3.5 | 0.5 | -9.6 | -6.9 | 26.1* | 18.4
O=[N+]([O-])c1ccc(-c2ccc(/C=N/Nc3nc(NCc4ccccc4)nc(N4CCOCC4)n3)o2)cc1 | 18.0* | 11.4 | -12.2 | 13.6 | 24.1* | 26.0*
CN(C)C(=O)c1cccc(-c2cccc(-c3nc(C(=O)NCc4ccccc4)cc4c3[C@@H](CCO)N(S(=O)C(C)(C)C)C4)c2)c1 (stereo not given in full) | 5.1 | -4.9 | -12.9 | -8.5 | 24.8* | 22.9
SMILES | M1 ag parental | CHRM1 agonist | CHRM1 PAM | M1 PAM parental | CHO-K1 Ca antag | M1 antag
C=CCN(C(=O)CNC(=O)c1ccco1)C(C(=O)NC1CCCCC1)c1ccc(OC)cc1 (stereo not given) | 0.4 | -3.3 | -6.8 | 9.4 | -5.6 | 14.6
CC1CCN(C(=O)N2c3ccccc3Sc3ccccc32)CC1 | 0.1 | -6.5 | -6.5 | 4.7 | -7.6 | -10.0
O=C1NC[C@H](CCCCN2C[C@H](Cc3ccc(O)cc3)N(CCc3ccccc3)C(=O)C2=O)N(CC2CCCCC2)C1=O | 0.2 | / | / | -2.3 | -23.1 | /
CCc1ccccc1NC(=S)N(CCOC)C(C)c1ccco1 (stereo not given) | 0.5 | -1.3 | 10.4 | 14.3 | -12.8 | -15.9
CC(C)OC(=O)CSc1nc(Cc2cccs2)nc2ccccc12 | 2.8 | -9.2 | -10.7 | 11.9 | -1.8 | 1.6
CC(C)C(=O)NNC(=O)c1cc2sccc2s1 | 1.1 | -2.9 | 4.4 | 18.4 | -4.1 | -8.2
CC(=O)c1c(N2CCN(C)CC2)nc(=S)n(Cc2ccccc2)c1C | 0.8 | -10.1 | 0.1 | 19.0 | -5.8 | -11.3
N#CC1=C(N)Oc2cc(N)ccc2C1c1ccccc1Cl (stereo not given) | 2.5 | 0.0 | 15.6 | -3.0 | 4.7 | -21.3
COc1ccc(N2CCN(C(=S)Nc3ccccc3)CC2)cc1 | 2.0 | -1.6 | 5.4 | 9.5 | 0.5 | -8.9
CC1CCCN(CCCCOc2cccc(Br)c2)C1 (stereo not given) | 0.6 | -7.2 | -24.5 | 9.1 | 6.5 | 33.1*
CCC(C(=O)N1CCN(c2ncccn2)CC1)c1ccccc1 (stereo not given) | 1.4 | -4.0 | 12.1 | 18.4 | -11.2 | 27.3*
O=C(Nn1c(C2CCCCC2)nc2ccccc2c1=O)c1ccc([N+](=O)[O-])cc1 | -0.2 | -2.9 | 10.6 | -14.5 | 24.4* | -3.4
O=C(Nc1ccc(S(=O)(=O)N2CCCCC2)cc1)c1ccccc1Cl | 2.4 | -3.8 | 11.4 | 20.8 | -9.9 | -10.7
COc1ccc(-n2nc(C(=O)NCC(=O)N3CCN(c4ccccn4)CC3)c3ccccc3c2=O)cc1 | 2.3 | -2.3 | -7.5 | 10.2 | 9.0 | 9.3
CC[C@H](C)[C@H]1CNC(=O)C(=O)N1CC1CCN(CC2CCC(C)CC2)CC1 (stereo not given in full) | 0.3 | -10.3 | 4.1 | 23.0 | -23.8 | -9.5
Cc1cccc(C)c1OCc1cc(C(=O)N2CCN(c3ccccc3)CC2C)no1 (stereo not given) | -0.6 | -4.2 | -2.5 | 8.8 | -13.5 | 2.5
CCCC(=O)Nc1ccc(S(=O)(=O)N2CCCC2)cc1 | 0.7 | -7.0 | 11.5 | 5.5 | -6.7 | -9.2
O=C(CCC(=O)N1CCN(C2CCCCC2)CC1)Nc1nnc(C(F)(F)F)s1 | 0.7 | 3.8 | 6.5 | 4.8 | -2.7 | 3.7
COc1ccccc1CN(C)C(=O)c1cc(-c2cc(OC)c(OC)c(OC)c2)nc2ccccc12 | 4.9 | -5.7 | -3.0 | 0.9 | -2.1 | 19.0
COc1ccc(C2c3[nH]c4ccccc4c3CCN2C(=O)c2ccccc2C(C)=O)c(F)c1 (stereo not given) | 2.9 | -2.2 | 12.3 | 8.8 | 2.2 | -21.5
